Residual activity data for 6 molecules are collected here from ChEMBL document CHEMBL2218924, “A broad activity screen in support of a chemogenomic map for kinase signalling research and drug discovery” (Biochem J, 2013).

Experiment [1] concerns the target T1, cGMP-dependent protein kinase 1 (Homo sapiens) (UniProt Q13976).
T1 sequence (whole entry): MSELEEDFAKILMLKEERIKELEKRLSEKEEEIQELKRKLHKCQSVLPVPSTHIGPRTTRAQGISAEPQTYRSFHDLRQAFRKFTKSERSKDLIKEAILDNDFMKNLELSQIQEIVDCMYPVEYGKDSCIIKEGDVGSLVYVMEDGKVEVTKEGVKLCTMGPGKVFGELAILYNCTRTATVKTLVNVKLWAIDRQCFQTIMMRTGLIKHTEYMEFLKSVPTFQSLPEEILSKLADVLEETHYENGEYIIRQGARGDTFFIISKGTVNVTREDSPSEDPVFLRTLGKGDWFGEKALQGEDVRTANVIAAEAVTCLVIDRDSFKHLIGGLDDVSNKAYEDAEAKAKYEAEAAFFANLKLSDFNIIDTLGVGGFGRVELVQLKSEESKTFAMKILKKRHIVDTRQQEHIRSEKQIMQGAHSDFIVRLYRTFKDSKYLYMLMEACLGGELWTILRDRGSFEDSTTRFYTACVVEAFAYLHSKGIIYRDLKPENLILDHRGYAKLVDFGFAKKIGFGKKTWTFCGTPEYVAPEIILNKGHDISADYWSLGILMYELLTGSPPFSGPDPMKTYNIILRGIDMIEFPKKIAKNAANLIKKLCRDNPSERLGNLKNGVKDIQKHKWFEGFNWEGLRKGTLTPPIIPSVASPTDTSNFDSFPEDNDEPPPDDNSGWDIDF
As to conditions: at 1 µM.

Experiment [2] addresses T1, cGMP-dependent protein kinase 1 (Homo sapiens). To be noted: at 10 µM.
The target is the same in experiment [3]. To be noted: at 1 µM. This is another data set of the same source.
Experiment [4] shares this target. As to conditions: at 10 µM. The source holds these as a separate data set.
Experiment [5] has as its target T2, MAP kinase-activated protein kinase 5 (Homo sapiens) (UniProt Q8IW41).
T2 sequence (whole entry): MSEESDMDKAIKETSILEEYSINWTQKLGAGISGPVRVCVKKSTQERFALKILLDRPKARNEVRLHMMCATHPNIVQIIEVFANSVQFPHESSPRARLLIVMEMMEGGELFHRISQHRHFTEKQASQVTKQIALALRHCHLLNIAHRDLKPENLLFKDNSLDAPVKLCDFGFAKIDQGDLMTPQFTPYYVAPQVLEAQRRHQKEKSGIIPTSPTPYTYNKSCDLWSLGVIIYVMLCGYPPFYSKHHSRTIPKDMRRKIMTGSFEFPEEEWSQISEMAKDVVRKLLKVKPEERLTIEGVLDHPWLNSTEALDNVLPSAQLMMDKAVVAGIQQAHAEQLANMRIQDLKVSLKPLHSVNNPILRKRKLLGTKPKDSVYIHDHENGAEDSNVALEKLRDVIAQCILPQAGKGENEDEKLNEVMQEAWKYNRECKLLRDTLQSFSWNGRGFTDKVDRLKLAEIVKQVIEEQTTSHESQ
As to conditions: at 1 µM.

In experiment [6] the target is T2, MAP kinase-activated protein kinase 5 (Homo sapiens). As to conditions: at 10 µM.
For experiment [7], the target named is Serine/threonine-protein kinase N2 (Homo sapiens) (UniProt Q16513). As to conditions: at 1 µM.
For experiment [8] the target is unchanged. To be noted: at 10 µM.
Experiment [9] deals with Tyrosine-protein kinase FRK (Homo sapiens) (UniProt P42685). To be noted: at 1 µM.
Experiment [10] shares this target. As to conditions: at 10 µM.
Experiment [11] has as its target T3, Phosphorylase b kinase gamma catalytic chain, liver/testis isoform (Homo sapiens) (UniProt P15735).
T3 sequence (whole entry): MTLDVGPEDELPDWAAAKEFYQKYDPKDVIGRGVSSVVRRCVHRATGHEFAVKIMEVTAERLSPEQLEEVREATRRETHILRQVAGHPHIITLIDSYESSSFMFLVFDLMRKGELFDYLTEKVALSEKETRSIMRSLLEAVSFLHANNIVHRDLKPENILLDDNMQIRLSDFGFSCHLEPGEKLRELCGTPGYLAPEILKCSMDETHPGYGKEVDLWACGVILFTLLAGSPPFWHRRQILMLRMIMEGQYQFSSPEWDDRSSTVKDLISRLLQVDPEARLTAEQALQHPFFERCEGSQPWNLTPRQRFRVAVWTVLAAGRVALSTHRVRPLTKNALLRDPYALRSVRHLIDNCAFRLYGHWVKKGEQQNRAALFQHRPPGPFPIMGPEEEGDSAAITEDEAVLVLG
To be noted: at 1 µM.

The target in experiment [12] is T3, Phosphorylase b kinase gamma catalytic chain, liver/testis isoform (Homo sapiens). As to conditions: at 10 µM.
Experiment [13] addresses Serine/threonine-protein kinase pim-1 (Homo sapiens) (UniProt P11309). To be noted: at 1 µM.
Experiment [14] has the same target. To be noted: at 10 µM.
The target of experiment [15] is Serine/threonine-protein kinase pim-2 (Homo sapiens) (UniProt Q9P1W9). As to conditions: at 1 µM.
Experiment [16] has the same target. To be noted: at 10 µM.
Experiment [17] addresses Serine/threonine-protein kinase pim-3 (Homo sapiens) (UniProt Q86V86). To be noted: at 1 µM.
For experiment [18] the target is unchanged. As to conditions: at 10 µM.
Experiment [19] has as its target Serine/threonine-protein kinase PLK1 (Homo sapiens) (UniProt P53350). To be noted: at 1 µM.
Experiment [20] shares this target. To be noted: at 10 µM.

Tyrosine-protein kinase FRK (Homo sapiens), sequence (P42685 whole entry): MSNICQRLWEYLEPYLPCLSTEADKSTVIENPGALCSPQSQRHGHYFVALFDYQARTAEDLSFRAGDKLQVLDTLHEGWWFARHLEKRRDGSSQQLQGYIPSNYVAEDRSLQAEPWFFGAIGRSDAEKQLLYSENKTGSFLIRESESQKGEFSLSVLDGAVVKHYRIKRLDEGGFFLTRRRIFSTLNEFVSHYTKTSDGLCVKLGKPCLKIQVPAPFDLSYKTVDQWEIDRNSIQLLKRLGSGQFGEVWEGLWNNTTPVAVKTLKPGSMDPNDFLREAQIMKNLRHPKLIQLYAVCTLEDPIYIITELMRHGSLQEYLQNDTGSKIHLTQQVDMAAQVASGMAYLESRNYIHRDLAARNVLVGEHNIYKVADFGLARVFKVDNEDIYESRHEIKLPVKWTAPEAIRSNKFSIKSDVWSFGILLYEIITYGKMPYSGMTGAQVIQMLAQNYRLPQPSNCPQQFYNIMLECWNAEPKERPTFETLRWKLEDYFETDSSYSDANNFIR
Serine/threonine-protein kinase pim-2 (Homo sapiens), sequence (Q9P1W9 whole entry, looked up): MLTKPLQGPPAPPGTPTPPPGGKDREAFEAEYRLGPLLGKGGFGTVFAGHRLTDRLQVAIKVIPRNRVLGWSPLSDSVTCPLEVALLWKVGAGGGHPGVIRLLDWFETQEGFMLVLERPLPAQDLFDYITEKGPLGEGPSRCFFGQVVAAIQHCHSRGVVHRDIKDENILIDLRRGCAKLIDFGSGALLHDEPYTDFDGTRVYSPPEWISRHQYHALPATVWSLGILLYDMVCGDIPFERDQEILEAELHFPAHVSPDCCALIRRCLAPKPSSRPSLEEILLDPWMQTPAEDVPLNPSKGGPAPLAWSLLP
Serine/threonine-protein kinase pim-1 (Homo sapiens), sequence (P11309 whole entry, looked up): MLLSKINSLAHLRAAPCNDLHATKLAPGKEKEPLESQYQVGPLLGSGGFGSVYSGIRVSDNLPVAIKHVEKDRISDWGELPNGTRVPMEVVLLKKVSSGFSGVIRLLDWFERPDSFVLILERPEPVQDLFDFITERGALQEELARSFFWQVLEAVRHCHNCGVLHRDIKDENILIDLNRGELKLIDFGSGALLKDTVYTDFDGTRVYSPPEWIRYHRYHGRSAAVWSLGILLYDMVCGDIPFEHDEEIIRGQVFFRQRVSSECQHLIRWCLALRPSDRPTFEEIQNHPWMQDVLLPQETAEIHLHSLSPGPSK
Serine/threonine-protein kinase PLK1 (Homo sapiens), sequence (P53350 whole entry): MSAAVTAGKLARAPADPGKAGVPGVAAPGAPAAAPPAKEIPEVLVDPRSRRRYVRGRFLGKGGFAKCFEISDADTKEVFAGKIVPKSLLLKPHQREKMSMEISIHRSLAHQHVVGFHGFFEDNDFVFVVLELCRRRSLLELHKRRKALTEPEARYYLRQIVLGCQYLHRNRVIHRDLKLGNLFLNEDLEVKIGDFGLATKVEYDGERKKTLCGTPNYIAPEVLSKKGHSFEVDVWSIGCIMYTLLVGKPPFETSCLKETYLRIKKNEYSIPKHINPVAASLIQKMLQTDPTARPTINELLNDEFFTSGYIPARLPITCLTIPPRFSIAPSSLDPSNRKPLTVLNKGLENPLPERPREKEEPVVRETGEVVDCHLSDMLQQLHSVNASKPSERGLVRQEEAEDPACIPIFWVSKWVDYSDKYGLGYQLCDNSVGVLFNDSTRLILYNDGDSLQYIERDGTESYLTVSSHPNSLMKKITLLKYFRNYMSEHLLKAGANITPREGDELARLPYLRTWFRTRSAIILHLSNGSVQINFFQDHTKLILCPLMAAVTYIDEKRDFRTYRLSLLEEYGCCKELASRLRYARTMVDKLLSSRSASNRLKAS
Serine/threonine-protein kinase N2 (Homo sapiens), sequence (Q16513 whole entry, looked up): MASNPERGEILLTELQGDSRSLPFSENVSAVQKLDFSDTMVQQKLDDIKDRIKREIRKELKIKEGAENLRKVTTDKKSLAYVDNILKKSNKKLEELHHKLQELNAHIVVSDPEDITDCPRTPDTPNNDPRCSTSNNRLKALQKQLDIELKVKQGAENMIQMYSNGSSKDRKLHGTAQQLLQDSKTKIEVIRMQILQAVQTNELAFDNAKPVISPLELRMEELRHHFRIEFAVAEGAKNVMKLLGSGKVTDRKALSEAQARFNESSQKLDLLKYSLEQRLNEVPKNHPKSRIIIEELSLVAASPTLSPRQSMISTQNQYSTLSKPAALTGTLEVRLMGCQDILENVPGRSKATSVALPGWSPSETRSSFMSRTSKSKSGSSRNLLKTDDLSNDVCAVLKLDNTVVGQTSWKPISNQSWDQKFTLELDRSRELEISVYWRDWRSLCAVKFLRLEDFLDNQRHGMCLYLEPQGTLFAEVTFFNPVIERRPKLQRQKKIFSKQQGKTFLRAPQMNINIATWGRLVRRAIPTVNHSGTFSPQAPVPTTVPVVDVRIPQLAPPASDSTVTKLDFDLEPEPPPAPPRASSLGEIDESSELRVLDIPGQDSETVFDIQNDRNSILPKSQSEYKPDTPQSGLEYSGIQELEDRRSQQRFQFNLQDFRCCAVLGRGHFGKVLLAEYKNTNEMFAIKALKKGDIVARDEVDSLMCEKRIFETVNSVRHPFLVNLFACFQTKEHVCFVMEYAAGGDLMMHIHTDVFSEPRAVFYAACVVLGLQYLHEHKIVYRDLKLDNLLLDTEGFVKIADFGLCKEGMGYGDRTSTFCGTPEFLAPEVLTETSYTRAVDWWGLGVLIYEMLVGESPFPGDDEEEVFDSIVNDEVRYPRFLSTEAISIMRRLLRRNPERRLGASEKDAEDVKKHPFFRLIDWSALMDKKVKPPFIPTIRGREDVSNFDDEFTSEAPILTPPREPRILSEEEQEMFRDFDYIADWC

Regarding `COc1cccc(-c2cc(=O)c3ccccc3o2)c1N`, the residual activity in experiment [1] was 95%; in [2] it was 89%; in experiment [3], 114%; in experiment [4] it was 102%; in experiment [5], 125%; in [6], 108%. Also, the residual activity worked out at 94% in experiment [7]; 90% in experiment [8]; 93% in experiment [9]; 86% in [10]; 113% in experiment [11]; 117% in experiment [12]. The residual activity in [13] amounted to 82%; in [14], 58%; in experiment [15], 126%; in experiment [16], 102%; in experiment [17], 89%; in [18] it was 91%. In addition, the residual activity in experiment [19] stood at 81%; in [20], 102%.

As to `C[C@@H](N)[C@H]1CC[C@H](C(=O)Nc2ccncc2)CC1`, the residual activity in [1] is 77%; in experiment [2], 31%; in experiment [3] it was 73%; in experiment [4], 30%; in experiment [5], 112%; in [6], 102%. Besides, the residual activity was 16% in [7]; 4% in experiment [8]; 98% in experiment [9]; 97% in experiment [10]; 101% in experiment [11]; 93% in [12]. Besides, the residual activity in [13] was 126%; in [14], 115%; in experiment [15], 118%; in [16], 121%; in [17], 98%; in experiment [18], 99%. Also, the residual activity in [19] worked out at 107%; in experiment [20], 105%.

Consider `O=c1cc(-c2cccc3c2Sc2ccccc2S3)oc(N2CCOCC2)c1`, for which the residual activity in experiment [1] came to 102%; in [2] it was 105%; in [3], 81%; in experiment [4] it was 80%; in experiment [5], 99%; in [6] it was 40%. In addition, the residual activity in [7] was 112%; in experiment [8] it was 97%; in experiment [9] it was 94%; in experiment [10], 92%; in experiment [11] it was 96%; in experiment [12], 100%. Moreover, the residual activity in [13] was found to be 93%; in experiment [14], 30%; in experiment [15], 68%; in experiment [16], 29%; in experiment [17], 102%; in experiment [18] it was 85%. The residual activity in experiment [19] is 95%; in experiment [20] it was 99%.

On to `CCOc1cc2ncnc(Nc3cccc(Br)c3)c2cc1OCC`, for which the residual activity came out at 108% in [1]; 91% in [2]; 95% in [3]; 66% in experiment [4]; 79% in experiment [5]; 82% in [6]. The residual activity in experiment [7] is 93%; in experiment [8] it was 79%; in experiment [9] it was 40%; in experiment [10] it was 5%; in experiment [11] it was 92%; in experiment [12], 108%. Besides, the residual activity in [13] is 65%; in experiment [14], 57%; in experiment [15] it was 92%; in experiment [16] it was 79%; in [17], 96%; in [18], 94%. Moreover, the residual activity in [19] was 80%; in experiment [20], 81%.

`Oc1c2ccccc2c2c3c(cccc13)N=N2`: the residual activity came out at 79% in [1]; 79% in [2]; 90% in experiment [3]; 60% in experiment [4]; 59% in experiment [5]; 14% in experiment [6]. The residual activity was found to be 74% in experiment [7]; 32% in experiment [8]; 91% in experiment [9]; 58% in experiment [10]; 77% in experiment [11]; 15% in [12]. In addition, the residual activity was 68% in experiment [13]; 18% in experiment [14]; 58% in experiment [15]; 21% in experiment [16]; 75% in [17]; 59% in experiment [18]. Further, the figures for the residual activity in experiment [19] and in experiment [20] were 69% and 64%, respectively.

In the case of `Cc1nc(-c2ccccc2)c(-c2ccncc2)o1`, the residual activity stood at 93% in [1]; 80% in [2]; 115% in experiment [3]; 90% in experiment [4]; 110% in experiment [5]; 115% in experiment [6]. Further, the residual activity was 99% in [7]; 76% in [8]; 1% in experiment [9]; 2% in experiment [10]; 109% in experiment [11]; 95% in experiment [12]. Further, the residual activity in experiment [13] was 78%; in experiment [14] it was 60%; in [15], 121%; in [16] it was 117%; in experiment [17], 93%; in experiment [18], 99%. Moreover, the figures for the residual activity in experiment [19] and in experiment [20] were 92% and 93%, respectively.
